ChEMBL document CHEMBL3433997, “St. Jude Leishmania screening dataset” (2016)

What was measured:
Type in all cases: functional
[1] = biological target: Solute carrier family 2, facilitated glucose transporter member 1 (Homo sapiens) (UniProt P11166); assay: ST_JUDE_LEISH: Cytotoxicity at 2uM final concentration against transgenic Leishmania Mexicana promastigotes LmGLUT1 that are glucose transport deficient and complemented with the human glucose transporter GLUT1. Activity is measured by DNA content using SYBR green in vitro
[2] = biological target: Hexose transporter 1 (Plasmodium falciparum) (UniProt O97467); assay: ST_JUDE_LEISH: Cytotoxicity at 2uM final concentration against transgenic Leishmania Mexicana promastigotes LmPfHT that are glucose transport deficient and complemented with the Plasmodium falciparum hexose transporter. Activity is measured by DNA content using SYBR green in vitro
[3] = biological target: Glucose transporter (Leishmania mexicana) (UniProt O61059); assay: ST_JUDE_LEISH: Cytotoxicity at 2uM final concentration against transgenic Leishmania Mexicana promastigotes LmGT2 that are glucose transport deficient and complemented with the L. Mexicana glucose transporter 2. Activity is measured by DNA content using SYBR green in vitro

Sequence of Solute carrier family 2, facilitated glucose transporter member 1 (Homo sapiens) (P11166 whole entry): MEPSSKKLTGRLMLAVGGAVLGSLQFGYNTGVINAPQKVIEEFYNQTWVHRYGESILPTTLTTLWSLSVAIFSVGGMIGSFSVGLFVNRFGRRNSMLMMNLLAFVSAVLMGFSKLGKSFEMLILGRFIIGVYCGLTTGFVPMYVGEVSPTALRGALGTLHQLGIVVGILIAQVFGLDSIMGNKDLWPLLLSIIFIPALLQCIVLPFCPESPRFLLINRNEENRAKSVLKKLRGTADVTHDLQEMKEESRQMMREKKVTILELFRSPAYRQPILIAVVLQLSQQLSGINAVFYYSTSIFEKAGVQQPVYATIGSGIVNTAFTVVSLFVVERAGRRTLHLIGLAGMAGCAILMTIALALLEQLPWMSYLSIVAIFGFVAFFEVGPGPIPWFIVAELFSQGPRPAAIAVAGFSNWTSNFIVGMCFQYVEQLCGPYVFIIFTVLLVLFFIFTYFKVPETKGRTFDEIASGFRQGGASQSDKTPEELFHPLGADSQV

| Structure (SMILES) | inhibition [1] | inhibition [2] | inhibition [3] |
| --- | --- | --- | --- |
| COc1ccc(Cl)cc1N1CCN(CCCNC(=O)c2ccc(-c3nc4cc(Cl)c(C)cc4[nH]3)c(F)c2)CC1 | 1.96% | 0.19% | 0.07% |
| CC1(C)N=C(N)N=C(N)N1c1ccc(Oc2ccccc2)cc1 | 1.59% | 1.71% | 2.8% |
| N=c1n(CCN2CCCC2)c2ccccc2n1CC(O)c1ccc(Cl)c(Cl)c1 (centres undefined) | 1.98% | 1.57% | 9.08% |
| COc1cc(Cc2cnc(N)nc2N)cc(OCCCCC2SC(=O)NC2=O)c1Br (centres undefined) | 6.08% | 4.54% | 5.43% |
| NC1CCN(CCNCc2cccc(-c3ccc(-c4nc5cc(C(F)(F)F)ccc5[nH]4)cc3)c2)C1 (centres undefined) | 2.65% | 1.4% | 2.67% |
| CC(C)NCC(O)COc1ccc(Cc2ccc(OCC(O)CNC(C)C)cc2)cc1 (centres undefined) | -0.23% | 0.19% | -0.55% |
| COc1ccc2nccc([C@@H](O)CN3CCC(NCc4cnc5c(c4)NC(=O)CS5)CC3)c2c1 | 2.7% | 4.54% | 1.2% |
| COc1cc(Nc2nccc(N3CCC(NC(=O)Nc4ccc5c(c4)OCO5)C3)n2)cc(OC)c1OC (centres undefined) | 11.1% | 6.84% | 8.87% |
| CCC(O)c1ccc(Br)cc1NC(=O)c1cccc(Cl)c1 (centres undefined) | -1.21% | 1.01% | -0.55% |
| CC(C)(C)c1ccc2[nH]c(-c3ccc(C(=O)NCc4cccc(C(F)(F)F)c4)cc3)nc2c1 | -0.02% | 0.63% | 3.09% |
| CC(CCNc1c2ccccc2nc2ccccc12)N1CCN(C)CC1 (centres undefined) | 30.8% | 29.1% | 20.8% |
| Cc1cc(NCCC(=O)Nc2ccccc2)nc(NCC2CCCCC2)n1 | 5.97% | 3.39% | 3.6% |
| O=C(NCc1ccc(F)cc1)c1ccc(N2CCN(c3ccncc3)CC2)cn1 | 2.68% | -0.85% | 1.79% |
| CNC(=O)c1cnc(Nc2ccc(OCC(O)CN(C)C)cc2)nc1Nc1cccc(OC(C)C)c1 (centres undefined) | 2.84% | -0.45% | 1.38% |
| Clc1cccc(C=NN=c2cc[nH]c3ccccc23)c1 | 1.39% | 2.56% | 2.9% |
| COc1ccc2nc(-c3cccc(C)n3)nc(Nc3ccncc3)c2c1 | 11.6% | 1.8% | 2.21% |
| O=C(NC1CCN(Cc2ccccc2)CC1)c1cccc(-c2nc3ccc(Cl)cc3[nH]2)c1 | 1.15% | 2.61% | 2.94% |
| Fc1cc(Cl)ccc1Nc1ccnc2cc(-c3ccc(CNCCN4CCOCC4)o3)ccc12 | 1.58% | 1.07% | 0.9% |
| O=C(NCc1ccc(F)cc1)Nc1cccc(-c2ccc(-c3nc4ccccc4[nH]3)cc2)c1 | 1.76% | 0.3% | -0.44% |
| O=C(Nc1cccc(OC2CCN(Cc3ccccc3)CC2)c1)c1ccc(Cl)c(Cl)c1 | 3.35% | 1.85% | 3.44% |
| O=C(Nc1ccc(OC2CCN(Cc3ccc(F)cc3)C2)c(Cl)c1)c1ccc(F)cc1 (centres undefined) | -0.04% | -0.69% | -1.62% |
| COC(=O)c1cc(C(O)CNC(C)CCCc2ccccc2)ccc1O (centres undefined) | 0.96% | -0.05% | -0.85% |
| Oc1ccc(-c2cc(-c3ccc(O)cc3)nc(-c3ccccc3)n2)cc1 | 2.51% | 1.53% | 0.82% |
| CCCNC(=O)c1ccc(N2CCC(c3ccccc3C)CC2)nc1 | 0.89% | 0.25% | 0.97% |

| Structure (SMILES) | inhibition [1] | inhibition [2] | inhibition [3] |
| --- | --- | --- | --- |
| O=C(CN1CCN(C(C(=O)Nc2cc(C(F)(F)F)ccc2Cl)c2ccccc2)CC1)NC1CC1 (centres undefined) | 0.74% | 2.72% | 3.2% |
| c1ccc(Oc2ccc(Nc3ccnc4cc(-c5cccc(CNCCN6CCOCC6)c5)ccc34)cc2)cc1 | -0.34% | -0.08% | 1.68% |
| c1cncc(CN2CCN(Cc3ccc(-c4ccc(-c5nc6ccccc6[nH]5)s4)cc3)CC2)c1 | 12.2% | 7.69% | 1.44% |
| CN1CCCN(Cc2ccc(-c3cccc(NC(=O)c4cccc(F)c4)c3)cc2)CC1 | 12.9% | 9.38% | 7.57% |
| O=C(c1ccco1)N1CCN(c2ccc([N+](=O)[O-])c(NC3CC3)c2)CC1 | 0.6% | 0.13% | -1.35% |
| CC1(C)C(=O)Nc2ccccc2N1C(=O)CN1CCN(c2ccccc2O)CC1 | 0.51% | -0.55% | -3.82% |
| CC(C)(CNC(=O)C1CCN(Cc2ccoc2)CC1)c1nc(-c2ccc(Cl)c(O)c2)c(-c2ccncc2)[nH]1 | -1.41% | 0.07% | -2.68% |
| O=S1(=O)C=C(c2ccccc2)CC1 | 1.23% | 1.28% | 1.41% |
| CCCCN(CCCC)CCCN(CCCN(CCCC)CCCC)c1cc(C)nc(Nc2ccc(Cl)cc2)n1 | -0.03% | 0.22% | 0.44% |
| COc1ccccc1CN1CCC(CNC(=O)c2cc(-c3cccc(C(F)(F)F)c3)cs2)C1 (centres undefined) | 0.96% | 1.45% | 1.94% |
| C=CCOc1ccc(C2C(C(=O)OC)=C(C)NC3=C2C(=O)c2ccccc23)cc1OC (centres undefined) | -0.61% | 4.51% | 1.15% |
| O=C(Nc1ccc(Cl)c(Cl)c1)Nc1ccc2c(c1)CCNCC2 | -0.33% | 0.96% | 0.79% |
| CCOC(=O)c1cc(Cl)cc(Cl)c1OCCCON1C(=N)N=C(N)NC1(C)C | 0.88% | 0.77% | 1.35% |
| CS(=O)(=O)CCNC(=O)c1ccc(-c2cc3c(Nc4ccc5c(cnn5Cc5ccccc5)c4)ncnc3cn2)o1 | 3.86% | 3.93% | 4.93% |
| O=C(N[C@@H](Cc1ccccc1)[C@H](O)CNC1CCCCC1)c1cc(C2CCCC2)cc(N2CCCC2=O)c1 | -1.39% | -1.21% | -3.12% |
| Oc1cccc(Nc2ccnc3cc(-c4ccncc4)ccc23)c1 | 10.6% | 9.58% | 8.68% |
| CCC(C)(C)c1ccc2nc(N)nc(N)c2c1C | 74.5% | 76.4% | 61.7% |
| Cc1ccc(Nc2nccc(NCC(O)c3cccc(F)c3)n2)cc1 (centres undefined) | 0.93% | 1.15% | -0.59% |
| CC(=O)Oc1cc(C)ccc1C1CCN(CCCCNC(=O)c2ccc(NC(=O)c3ccc(Cl)cc3)cc2)CC1 | 1.6% | 1.07% | 1.52% |
| CCc1nc(N)nc(N)c1-c1ccc(C(C)C)cc1 | 2.65% | 2.31% | 2.86% |
| Cc1ccc2[nH]c(C)cc(=NN=CC=Cc3ccccc3)c2c1 | -0.92% | 1.15% | -6.67% |
| C=CCn1c(SCc2c(C)noc2C)nc2scc(-c3cccs3)c2c1=O | 0.98% | 0.21% | -5.13% |
| O=C(Cc1c[nH]cn1)Nc1cccc(-c2cccc(-c3nc4ccccc4[nH]3)c2)c1 | 9.66% | 12.8% | 7.58% |
| CN(C)c1cc(NC(=O)Nc2ccc(SC(F)(F)F)cc2)c2ccccc2n1 | -0.23% | 0.11% | 0.58% |
